Calls of active or inactive are those of the source. Unless noted, no rule for the calls is given here.
What was measured:
[1] = test system: Wnt5a (protein binding on small-molecule microarray); test: Wnt5a binders on small-molecule microarray, primary screen, biophysical, 635/667 nm fluorescence (AID 1142); settings: 635 nm fluorescence, higher = more signal;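 also: fluorescence read at 667 nm with signal to noise per printed feature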
[2] = cell viability in Huh7 cells, primary screen, cytotoxicity control for HCV replication inhibitor project, CellTiter-Glo luminescence, basal, 48 h (AID 1143); settings: Huh7 HCV replicon, higher = more signal, called active from +8 up or from −8 down;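 also: Huh7 hepatoma cells carrying a hepatitis C replication reporter with no stimulus; test concentration not given here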
[3] = P. aeruginosa biofilm formation inhibitors, primary screen, PAO1 strain, BacTiter-Glo luminescence, LB-PBS (AID 1144); settings: 12 h, higher = more signal
[4] = CREB reporter modulators without forskolin, primary screen, cell-based, PC12, CRE-LacZ reporter, unstimulated (AID 1145); settings: no forskolin, luminescence, 4.5 h, higher = more signal, called active from +8 up or from −8 down
[5] = CREB reporter modulators under forskolin, primary screen, cell-based, PC12, CRE-LacZ reporter, forskolin-stimulated (AID 1146); settings: luminescence, 4.5 h, higher = more signal, called active from +8 up or from −8 down;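 also: PC12 cells with 6xCRE LacZ reporter stimulated by forskolin 10 µM; beta-galactosidase reporter signal reflecting CREB driven transcription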
[6] = biological target: Streptavidin (Streptomyces avidinii) (UniProt P22629); test: streptavidin binders on small-molecule microarray, primary screen, artefact control for SMM compound annotation, biophysical, 635/667 nm fluorescence (AID 1147); settings: streptavidin binding, higher = more signal;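 also: signal reflects streptavidin binding to arrayed compounds as a control protein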
[7] = small-molecule binders of probe aInhba, primary screen, biochemical, small-molecule microarray, 635/667 nm fluorescence (AID 1148); settings: higher = more signal;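 also: score merges 667nm spot fluorescence with signal-to-noise for antibody binding to printed compounds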
[8] = biological target: Torsin-1A (Homo sapiens) (UniProt O14656); test: torsin A binders from cell lysate, primary screen, small-molecule microarray, wild-type, 635/667 nm (AID 1149); settings: COS7 hTOR1A-WT lysate, 635 nm fluorescence, higher = more signal
[9] = biological target: Torsin-1A (Homo sapiens) (UniProt O14656); test: small-molecule binders of mutant TOR1A in lysate, primary screen, cell lysate, small-molecule microarray, COS7 lysate, 635/667 nm fluorescence (AID 1150); settings: COS7 hTOR1A mutant lysate, 635 nm fluorescence, higher = more signal;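 also: score pools 667 nm emission and signal to noise measuring lysate protein binding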
[10] = test system: Sonic hedgehog protein (Shh); test: small-molecule binders of Shh protein, primary screen, biochemical, small-molecule microarray, 635/667 nm fluorescence (AID 1151); settings: small-molecule microarray binding, 635 nm fluorescence; higher = more signal;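 also: Shh protein binding to compounds spotted on small-molecule microarray slides; score combines spot fluorescence intensity with signal-to-noise across triplicate slides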
[11] = E. coli DRC41 culture turbidity changes, primary screen, E. coli filamentation inducer project, strain DRC41, OD650, 48 h (AID 1152);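 also: E. coli MC1000 strain DRC41 lacking acrAB efflux pump and sulA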; settings: E. coli DRC41 (acrAB sulA), higher = more signal, called active from +8 up or from −8 down
[12] = small-molecule binders of probe aLefty1, primary screen, biochemical, small-molecule microarray, 635/667 nm fluorescence (AID 1153); settings: higher = more signal;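 also: score merges spot fluorescence with signal-to-noise ratio from the scanned slide images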
[13] = PSAC antagonists in infected red cells, primary screen, cell-based, P. falciparum Indochina, OD700, 1 h (AID 1154); settings: P. falciparum Indochina infected RBC osmotic lysis, higher = more signal, called active from +8 up or from −8 down
[14] = PSAC antagonists in infected red cells, primary screen, cell-based, P. falciparum Indochina, OD700, 2 h (AID 1155);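 also: lysis reports solute entry through the parasite surface anion channel PSAC; channel blockers reduce lysis of infected cells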; settings: P. falciparum Indochina infected erythrocytes, osmotic lysis OD700; higher = more signal, called active from +8 up or from −8 down
[15] = osmotic lysis modulators in infected erythrocytes, primary screen, PSAC antagonist project, cell-based, P. falciparum Indochina, OD700, 3 h (AID 1156); settings: higher = more signal, called active from +8 up or from −8 down
[16] = PSAC antagonists in infected red cells, primary screen, cell-based, P. falciparum Indochina, OD700, 18 h (AID 1157); settings: P. falciparum Indochina infected erythrocytes, osmotic lysis OD700, 18 h; higher = more signal, called active from +8 up or from −8 down
[17] = modulators of S6 phosphorylation in cells, primary screen, cell-based, A549, cytoblot, luminescence, serum-stimulated (AID 1158); settings: A549 phospho-S6 cytoblot, 5 h, higher = more signal;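 also: serum-stimulated A549 lung adenocarcinoma cells; signal is phosphorylated S6 detected by cytoblot immunostaining with HRP secondary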
[18] = biological target: NADPH oxidase 2 (Homo sapiens) (UniProt P04839); test: NOX2-dependent H2O2 signal modulators, primary screen, NOX inhibitor project, cell-based, HEK293-NOX2, PMA-stimulated, Amplex Red fluorescence (AID 1159); settings: 45 min, higher = more signal, called active from +8 up or from −8 down; also: test concentration not given here
[19] = biological target: NADPH oxidase 4 (Homo sapiens) (UniProt Q9NPH5); test: NOX4-dependent H2O2 signal modulators, primary screen, NOX inhibitor project, cell-based, HEK293-NOX4, tetracycline-induced, Amplex Red fluorescence (AID 1160); settings: 45 min, higher = more signal, called active from +8 up or from −8 down
[20] = biological target: NADPH oxidase 5 (Homo sapiens) (UniProt Q96PH1); test: NOX5-dependent H2O2 signal modulators, primary screen, NOX inhibitor project, cell-based, HEK293-NOX5, Amplex Red fluorescence (AID 1161); settings: HEK293-NOX5, ionomycin, 45 min, higher = more signal
Sequence of NADPH oxidase 5 (Homo sapiens) (Q96PH1 whole entry, looked up): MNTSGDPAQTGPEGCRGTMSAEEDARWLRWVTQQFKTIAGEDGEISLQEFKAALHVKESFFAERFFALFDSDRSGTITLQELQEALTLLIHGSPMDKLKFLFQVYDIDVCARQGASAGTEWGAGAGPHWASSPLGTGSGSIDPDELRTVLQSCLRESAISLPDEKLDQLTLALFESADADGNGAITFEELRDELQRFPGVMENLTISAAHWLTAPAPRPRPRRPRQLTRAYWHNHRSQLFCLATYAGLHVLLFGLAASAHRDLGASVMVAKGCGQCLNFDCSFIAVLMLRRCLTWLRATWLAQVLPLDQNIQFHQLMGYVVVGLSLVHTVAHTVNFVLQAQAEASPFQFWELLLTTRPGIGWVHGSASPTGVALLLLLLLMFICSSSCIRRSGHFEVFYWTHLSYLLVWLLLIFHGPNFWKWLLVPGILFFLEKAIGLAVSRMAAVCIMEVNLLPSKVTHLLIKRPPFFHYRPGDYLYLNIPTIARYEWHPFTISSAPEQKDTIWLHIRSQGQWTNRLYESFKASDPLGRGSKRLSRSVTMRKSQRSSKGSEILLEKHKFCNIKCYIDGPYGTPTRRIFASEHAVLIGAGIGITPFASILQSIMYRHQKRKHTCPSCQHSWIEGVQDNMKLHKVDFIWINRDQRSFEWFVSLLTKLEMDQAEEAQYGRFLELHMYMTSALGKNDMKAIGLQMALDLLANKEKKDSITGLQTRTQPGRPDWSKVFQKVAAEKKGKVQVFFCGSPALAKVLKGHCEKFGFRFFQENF

Sequence of NADPH oxidase 2 (Homo sapiens) (P04839 whole entry, looked up): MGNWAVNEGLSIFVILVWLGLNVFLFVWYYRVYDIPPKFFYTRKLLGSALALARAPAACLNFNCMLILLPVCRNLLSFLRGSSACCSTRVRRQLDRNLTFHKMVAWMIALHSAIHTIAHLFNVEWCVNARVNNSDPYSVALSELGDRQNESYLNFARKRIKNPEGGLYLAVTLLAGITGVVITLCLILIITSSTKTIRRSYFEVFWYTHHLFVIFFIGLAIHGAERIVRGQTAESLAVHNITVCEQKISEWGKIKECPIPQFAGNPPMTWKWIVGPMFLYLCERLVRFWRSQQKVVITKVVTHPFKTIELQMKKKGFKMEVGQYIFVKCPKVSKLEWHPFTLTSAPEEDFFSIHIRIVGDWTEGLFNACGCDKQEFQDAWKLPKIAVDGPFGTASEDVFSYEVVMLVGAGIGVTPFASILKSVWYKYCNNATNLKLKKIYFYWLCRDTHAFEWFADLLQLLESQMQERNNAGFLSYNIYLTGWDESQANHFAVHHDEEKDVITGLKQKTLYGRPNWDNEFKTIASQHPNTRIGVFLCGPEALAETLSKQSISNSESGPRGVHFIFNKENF
Sequence of Streptavidin (Streptomyces avidinii) (P22629 whole entry, looked up): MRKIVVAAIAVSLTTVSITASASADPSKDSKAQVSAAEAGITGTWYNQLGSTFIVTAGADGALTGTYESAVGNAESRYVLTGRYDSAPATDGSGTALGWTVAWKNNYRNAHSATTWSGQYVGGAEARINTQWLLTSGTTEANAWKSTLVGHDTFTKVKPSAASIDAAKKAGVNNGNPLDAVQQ
Sequence of NADPH oxidase 4 (Homo sapiens) (Q9NPH5 whole entry, looked up): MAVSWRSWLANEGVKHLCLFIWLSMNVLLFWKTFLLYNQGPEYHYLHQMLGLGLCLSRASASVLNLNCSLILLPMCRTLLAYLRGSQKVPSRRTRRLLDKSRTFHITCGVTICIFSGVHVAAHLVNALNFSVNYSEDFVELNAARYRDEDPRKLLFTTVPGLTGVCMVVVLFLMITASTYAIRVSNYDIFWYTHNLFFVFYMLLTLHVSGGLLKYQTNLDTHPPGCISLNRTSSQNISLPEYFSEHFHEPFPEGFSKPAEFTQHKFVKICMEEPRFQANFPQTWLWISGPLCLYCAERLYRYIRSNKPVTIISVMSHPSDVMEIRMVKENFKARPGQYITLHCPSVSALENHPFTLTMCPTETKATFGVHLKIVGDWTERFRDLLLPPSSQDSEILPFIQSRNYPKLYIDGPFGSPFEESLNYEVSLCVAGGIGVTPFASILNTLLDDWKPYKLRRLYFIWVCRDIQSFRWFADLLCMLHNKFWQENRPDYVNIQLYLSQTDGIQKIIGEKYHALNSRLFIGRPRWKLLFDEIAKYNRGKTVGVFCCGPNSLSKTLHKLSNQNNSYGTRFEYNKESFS
Sequence of Torsin-1A (Homo sapiens) (O14656 whole entry, looked up): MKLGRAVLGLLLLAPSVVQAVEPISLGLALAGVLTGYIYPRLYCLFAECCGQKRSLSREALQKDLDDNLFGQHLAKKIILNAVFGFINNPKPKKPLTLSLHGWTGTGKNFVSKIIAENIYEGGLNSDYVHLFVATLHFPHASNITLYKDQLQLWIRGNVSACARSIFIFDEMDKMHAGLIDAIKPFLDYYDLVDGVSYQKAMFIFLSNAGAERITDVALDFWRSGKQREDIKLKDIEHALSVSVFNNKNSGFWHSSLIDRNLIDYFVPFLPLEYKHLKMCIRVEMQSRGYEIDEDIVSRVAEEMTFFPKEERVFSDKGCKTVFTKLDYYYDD

Structure (SMILES)	composite z-score [1]	z-score [2]	z-score [3]	z-score [4]	z-score [5]	composite z-score [6]	composite z-score [7]	composite z-score [8]	composite z-score [9]	composite z-score [10]	z-score [11]	composite z-score [12]	z-score [13]	z-score [14]	z-score [15]	z-score [16]	z-score [17]	z-score [18]	z-score [19]	z-score [20]
O=C(N1CCOCC1)[C@@]1(Cc2ccccc2)COC(c2ccc(OCCCO)cc2)=N1	0.242	-5.19 (inactive)	-0.446 (inactive)	0.484 (inactive)	-2.35 (inactive)	0.647	0.0422	0.315	1.02	-1.05	2.51 (inactive)	-0.132	12 (active)	0.653 (inactive)	0.929 (inactive)	-0.269 (inactive)	1.66	-2.33 (inactive)	0.642 (inactive)	-1.51
CCOC(=O)C[C@H]1[C@H](OC(=O)c2ccccc2-c2ccccc2)[C@@H](NC(=O)C2CCCCC2)c2cc(OCCCO)ccc2N1C(=O)c1ccc2ccccc2n1	0.243	-0.911 (inactive)	0.507 (inactive)	4.83 (inactive)	1.51 (inactive)	0.155	0.222	0.237	0.133	0.897	-0.899 (inactive)	-0.167	3.85 (inactive)	0.192 (inactive)	-0.192 (inactive)	0.255 (inactive)	-0.342	0.618 (inactive)	1.23 (inactive)	2.62
CC(C)=CCCC=C(C)C(O)C1C=CC2C(=O)N(c3ccccc3)C(=O)C2N1Nc1ccc(C#N)cc1 (stereo not given)	0.218	-2.81 (inactive)	-1.21 (inactive)	1.39 (inactive)	-0.35 (inactive)	0.555	0.0841	0.0747	0.536	0.335	-0.817 (inactive)	0.304	15.5 (active)	1.88 (inactive)	0.918 (inactive)	-1.08 (inactive)	0.0382	-1.88 (inactive)	-1.6 (inactive)	-0.882
COC(=O)C1(Cc2ccccc2)C=C2C(=C(C)C(=O)C2C)CN1 (stereo not given)	0.266	-0.723 (inactive)	0.454 (inactive)	0.0075 (inactive)	0.727 (inactive)	0.621	0.155	0.103	0.0914	-0.691	-0.492 (inactive)	0.695	0.756 (inactive)	-0.425 (inactive)	-0.662 (inactive)	-1.2 (inactive)	2.47	0.436 (inactive)	-0.568 (inactive)	-4
C=CCN1C(=O)[C@]2(O[C@H](CCn3cc([C@H](O)c4ccccc4)nn3)[C@@H]([Si](C)(C)c3ccc(OC)cc3)[C@@H]2C)c2cc(NC(=O)c3ccc(OC)cc3)ccc21	0.0292	-3.84 (inactive)	-1.5 (inactive)	1.05 (inactive)	-1.54 (inactive)	-0.0759	0.117	-0.68	0.0247	1.36	0.294 (inactive)	0.179	5.48 (inactive)	2.21 (inactive)	2.59 (inactive)	1.18 (inactive)	-0.0732	0.51 (inactive)	0.564 (inactive)	-0.0881
CC(C)NC(=O)[C@@H]1c2ccccc2C(=O)N(Cc2ccccc2C(F)(F)F)[C@H]1c1ccc(CO)cc1	-0.0854	-2.26 (inactive)	-0.949 (inactive)	-0.179 (inactive)	1.71 (inactive)	-0.962	-0.169	-0.371	0.0029	-0.214	0.0029 (inactive)	-0.556	2.58 (inactive)	0.0744 (inactive)	1.32 (inactive)	0.596 (inactive)	-0.262	1.21 (inactive)	-0.805 (inactive)	-1.97
C=C(CCCC)/C(=C/C[C@H](OC(=O)c1ccncc1)c1ccccc1OCCO)c1cc(C(=O)OC)ccc1OC	-0.0692	-1.78 (inactive)	-0.402 (inactive)	11.4 (active)	0.179 (inactive)	0.396	0.0391	0.0152	0.369	1.43	0.0839 (inactive)	0.165	23.6 (active)	6.35 (inactive)	3.84 (inactive)	1.44 (inactive)	-0.166	0.559 (inactive)	-0.48 (inactive)	-1.67
CCCCC(O)C1C=CC2C(=O)N(c3ccccc3)C(=O)C2N1Nc1ccccc1 (stereo not given)	-0.152	0.564 (inactive)	-0.279 (inactive)	0.257 (inactive)	0.875 (inactive)	0.682	0.0278	-0.0483	0.0691	-1.35	-0.274 (inactive)	0.139	4.52 (inactive)	0.786 (inactive)	-0.196 (inactive)	1.17 (inactive)	-0.439	-1.17 (inactive)	-2.93 (inactive)	-2.06
C=C(CCCC)/C(=C/C[C@H](OC(=O)c1ccncc1)c1cccc(OCCO)c1)c1cnc2ccccc2c1	0.24	-1.58 (inactive)	0.124 (inactive)	2.6 (inactive)	0.256 (inactive)	0.905	0.0155	0.947	0.706	1.78	-0.639 (inactive)	0.0429	23.9 (active)	7.01 (inactive)	1.5 (inactive)	1.26 (inactive)	-0.282	-0.777 (inactive)	-0.293 (inactive)	-1.82

Reference: PubChem BioAssay
